This is an account of results in paper PMC8384837, “Expanding the binding specificity for RNA recognition by a PUF domain”.

What all share (assay): yeast three-hybrid, YBZ-1, SC-Leu-His + 0.5 mM 3-AT, 4 days
Common to all, as to conditions: tags: N-Gal4 AD-HA kept; label: inside an RPR1-promoter hybrid RNA with tandem MS2 sites; ssRNA

The target of assay [1] is PUM1 PUF domain R3-GRS (Homo sapiens, UniProt Q14671 828-1176, C935G;Q939S). The method in brief:
(§1)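 Sequencing with Illumina followed PCR amplification of the repeat regions from transformants grown four days on SC-Leu (input) or SC-Leu-His + 0.5 mM 3-AT (selection). The transformants were strain YBZ-1 with a LexA–MS2 coat fusion and a HIS3 reporter, carrying Pumilio-1 PUF domain libraries and matching RNA elements. The interaction score is the log change in variant frequency from input to selection, computed in log2 with a pseudocount of 1 for absent variants.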

The target in assay [2] is PUM1 PUF domain R3-HRS (Homo sapiens, UniProt Q14671 828-1176, C935H;Q939S). The method in brief:
as §1

Assay [3] has as its target PUM1 PUF domain R3-VCK (Homo sapiens, UniProt Q14671 828-1176, C935V;R936C;Q939K). The method, boiled down: as §1
Assay [4] concerns the target PUM1 PUF domain R7-KHG (Homo sapiens, UniProt Q14671 828-1176, S1079K;N1080H;E1083G). The method in brief:
as §1

The target of assay [5] is PUM1 PUF domain R3-RSY (Homo sapiens, UniProt Q14671 828-1176, C935R;R936S;Q939Y). The method in brief:
as §1

The target of assay [6] is PUM1 PUF domain R3-RAL (Homo sapiens, UniProt Q14671 828-1176, C935R;R936A;Q939L). The method in brief: as §1
Assay [7] deals with PUM1 PUF domain R5-ERA (Homo sapiens, UniProt Q14671 828-1176, C1007E;Q1011A). The method in brief: as §1
In assay [8] the target is PUM1 PUF domain R5-DWE (Homo sapiens, UniProt Q14671 828-1176, C1007D;R1008W;Q1011E). The method, boiled down:
as §1

The target of assay [9] is PUM1 PUF domain R4-PYA (Homo sapiens, UniProt Q14671 828-1176, N971P;H972Y;Q975A). The method in brief:
as §1

Assay [10] addresses PUM1 PUF domain R4-PWR (Homo sapiens, UniProt Q14671 828-1176, N971P;H972W;Q975R). The method in brief:
as §1

Assay [11] deals with T1, PUM1 PUF domain R6-FRQ (Homo sapiens, UniProt Q14671 828-1176, N1043F;Y1044R).
T1 sequence: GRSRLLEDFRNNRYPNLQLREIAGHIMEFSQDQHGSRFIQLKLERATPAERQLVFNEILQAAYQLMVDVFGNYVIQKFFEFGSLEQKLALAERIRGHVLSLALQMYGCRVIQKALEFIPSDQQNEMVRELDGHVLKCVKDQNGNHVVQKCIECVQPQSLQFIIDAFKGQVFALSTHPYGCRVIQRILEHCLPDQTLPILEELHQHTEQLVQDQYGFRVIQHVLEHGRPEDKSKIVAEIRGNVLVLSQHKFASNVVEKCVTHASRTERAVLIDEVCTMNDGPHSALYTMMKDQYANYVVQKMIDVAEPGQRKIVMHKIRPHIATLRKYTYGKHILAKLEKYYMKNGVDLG
The method, boiled down:
as §1

For assay [12], the target named is PUM1 PUF domain R1-RSN (Homo sapiens, UniProt Q14671 828-1176, S863R;R864S;Q867N). The method in brief:
as §1

The target of assay [13] is PUM1 PUF domain R1-RYT (Homo sapiens, UniProt Q14671 828-1176, S863R;R864Y;Q867T). The method, boiled down:
as §1

Assay [14] deals with PUM1 PUF domain R4-FNQ (Homo sapiens, UniProt Q14671 828-1176, N971F;H972N). The method, boiled down: as §1

Consider “GGCUAGAACUAGUGGAUCCCCCGGCGCCCGGCGGCUCGAGCCCGGGUAAGUGUAAGUAGUCUGCAUGCCGCCGGGCGCCAUGCCUGCAGGUCGACUCUAGAAAACAUG”, for which the results for the binding signal in [1], in assay [2] and in assay [3] were 1.73 log2 enrichment (interaction score), 2.22 log2 enrichment (interaction score) and 1.58 log2 enrichment (interaction score), respectively.
Regarding “GGCUAGAACUAGUGGAUCCCCCGGCGCCCGGCGGCUCGAGCCCGGGUAAGUAUAAAUAGUCUGCAUGCCGCCGGGCGCCAUGCCUGCAGGUCGACUCUAGAAAACAUG”, the binding signal in assay [4] is 2.59 log2 enrichment (interaction score).
As for “GGCUAGAACUAGUGGAUCCCCCGGCGCCCGGCGGCUCGAGCCCGGGUAAGUGUAAUUAGUCUGCAUGCCGCCGGGCGCCAUGCCUGCAGGUCGACUCUAGAAAACAUG”, the binding signal in assay [1] was 1.26 log2 enrichment (interaction score); in [5], 2.82 log2 enrichment (interaction score); in assay [6], 3.32 log2 enrichment (interaction score); in [3] it was 2.57 log2 enrichment (interaction score).
Take “GGCUAGAACUAGUGGAUCCCCCGGCGCCCGGCGGCUCGAGCCCGGGUAAGUGUAAAUAGUCUGCAUGCCGCCGGGCGCCAUGCCUGCAGGUCGACUCUAGAAAACAUG”: the binding signal was 3.08 log2 enrichment (interaction score) in assay [7]; 3.79 log2 enrichment (interaction score) in assay [8]; 2.84 log2 enrichment (interaction score) in assay [1]; 4.99 log2 enrichment (interaction score) in assay [9]; 1.17 log2 enrichment (interaction score) in assay [10]; 2.83 log2 enrichment (interaction score) in [11].
For the sequence “GGCUAGAACUAGUGGAUCCCCCGGCGCCCGGCGGCUCGAGCCCGGGUAAGUGUAAAUCGUCUGCAUGCCGCCGGGCGCCAUGCCUGCAGGUCGACUCUAGAAAACAUG”, the binding signal in assay [12] was 5.16 log2 enrichment (interaction score); in [13] it was 5.12 log2 enrichment (interaction score).
Turning to “GGCUAGAACUAGUGGAUCCCCCGGCGCCCGGCGGCUCGAGCCCGGGUAAGUGUGAAUAGUCUGCAUGCCGCCGGGCGCCAUGCCUGCAGGUCGACUCUAGAAAACAUG”, the binding signal in [7] is 2.24 log2 enrichment (interaction score).
“GGCUAGAACUAGUGGAUCCCCCGGCGCCCGGCGGCUCGAGCCCGGGUAAGUGUAUAUAGUCUGCAUGCCGCCGGGCGCCAUGCCUGCAGGUCGACUCUAGAAAACAUG”: the binding signal in assay [14] is 4.16 log2 enrichment (interaction score).
